Laboratory results as given in PubChem BioAssay (EPA / NIEHS).
The source made the active and inactive calls. How the source made its calls: active means hit-call score of the fitted dose curve at least 0.9, where 1 is the maximum; inactive means score below 0.9.

How the values were obtained:
Conditions in all cases: mRNA level, 48 h; actives raise or lower the signal
[1] = read-out: JUN Transcription Factor, JUN (gene 3725); experiment: LTEA_HepaRG_JUN: Life Technologies and Expression Analysis (LTEA) Assay for JUN Transcription Factor using HepaRG (AID 2283513)
Method in brief: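 Cells plated 48 h, medium switched to serum-free induction medium, then dosed 48 h (100 uM top, half-log dilutions, 0.5% DMSO). RNA isolated; JUN measured by qRT-PCR against three housekeeping genes; gain or loss fitted relative to DMSO.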

[2] = read-out: Lipase C (LIPC), LIPC (gene 3990); experiment: LTEA_HepaRG_LIPC: Life Technologies and Expression Analysis (LTEA) Assay for Lipase C (LIPC) using HepaRG (AID 2283514)
Method in brief: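 HepaRG cells, 48 h after plating, treated in duplicate for 48 h in serum-free induction medium over 8 half-log concentrations from 100 uM, 0.5% DMSO. LIPC mRNA by TaqMan qRT-PCR normalized to ACTB/GAPDH/POLR2A; bidirectional fit versus DMSO.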

[3] = read-out: Lipoprotein lipase (LPL), LPL (gene 4023); experiment: LTEA_HepaRG_LPL: Life Technologies and Expression Analysis (LTEA) Assay for Lipoprotein lipase (LPL) using HepaRG (AID 2283515)
Method in brief: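 Differentiated HepaRG cells, plated 48 h, then exposed 48 h in serum-free induction medium to 8 concentrations (top 100 uM, half-log steps) in 0.5% DMSO, duplicate. LPL mRNA measured by qRT-PCR, normalized to ACTB, GAPDH and POLR2A.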

[4] = read-out: MicroRNA 122 (MIR122), gene 406906; experiment: LTEA_HepaRG_MIR122: Life Technologies and Expression Analysis (LTEA) Assay for MicroRNA 122 (MIR122) using HepaRG (AID 2283516); further: the transcript read is the microRNA miR-122
Method in brief: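 HepaRG plated 48 h, switched to serum-free induction medium, then treated in duplicate for 48 h (100 uM top, half-log steps, 0.5% DMSO vehicle). RNA isolated, qRT-PCR performed, concentration-response fitted both directions relative to DMSO.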

[5] = read-out: matrix metalloproteinase-10 (MMP10), MMP10 (gene 4319); experiment: LTEA_HepaRG_MMP10: Life Technologies and Expression Analysis (LTEA) Assay for matrix metalloproteinase-10 (MMP10) using HepaRG (AID 2283517)
Method in brief: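 Differentiated HepaRG cells in serum-free induction medium exposed 48 h in duplicate to 8-point half-log series up to 100 uM in 0.5% DMSO. mRNA quantified by qRT-PCR, normalised to ACTB, GAPDH, POLR2A; bidirectional fit versus DMSO.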

[6] = read-out: matrix metalloproteinase-3 (MMP3), MMP3 (gene 4314); experiment: LTEA_HepaRG_MMP3: Life Technologies and Expression Analysis (LTEA) Assay for matrix metalloproteinase-3 (MMP3) using HepaRG (AID 2283519)
Method in brief: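 HepaRG cells (~100,000/well) in serum-free induction medium were dosed in duplicate for 48 h with an 8-point half-log series from 100 uM, 0.5% DMSO. MMP3 mRNA was quantified by Fluidigm TaqMan qRT-PCR, normalized to three housekeeping genes.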

[7] = read-out: Paternally Expressed 10 (PEG10), PEG10 (gene 23089); experiment: LTEA_HepaRG_PEG10: Life Technologies and Expression Analysis (LTEA) Assay for Paternally Expressed 10 (PEG10) using HepaRG (AID 2283520)
Method in brief: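 HepaRG, 48 h post-plating → serum-free induction medium → 48 h chemical exposure (duplicate, 8-pt, max 100 uM, half-log, 0.5% DMSO) → lysis in RLT → TaqMan qRT-PCR for PEG10, ACTB/GAPDH/POLR2A normalisation.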

[8] = read-out: Nuclear factor NF-kappa-B p105 subunit (Homo sapiens) (UniProt P19838); experiment: LTEA_HepaRG_NFKB1: Life Technologies and Expression Analysis (LTEA) Assay for Nuclear Factor Kappa B Subunit 1 (NFKB1) using HepaRG (AID 2283521)
Method in brief: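 NFKB1 transcript was measured by TaqMan qRT-PCR on Fluidigm arrays, normalised to three housekeeping genes and fitted in both directions against 0.5% DMSO. HepaRG cells were dosed in duplicate for 48 h in serum-free induction medium, eight half-log steps from 100 uM.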

[9] = read-out: Protein phosphatase 2A (PPP2R4), PTPA (gene 5524); experiment: LTEA_HepaRG_PPP2R4: Life Technologies and Expression Analysis (LTEA) Assay for Protein phosphatase 2A (PPP2R4) using HepaRG (AID 2283522)
Method in brief: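 Readout is PPP2R4 transcript level by microfluidic qRT-PCR after 48 h chemical treatment of human HepaRG liver cells. Concentrations spanned 100 uM downward in half-log steps; gain or loss of signal was fitted relative to DMSO.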

[10] = read-out: Phosphatase and tensin (PTEN), PTEN (gene 5728); experiment: LTEA_HepaRG_PTEN: Life Technologies and Expression Analysis (LTEA) Assay for Phosphatase and tensin (PTEN) using HepaRG (AID 2283523)
Method in brief: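 HepaRG cells, 48 h after plating, exposed in duplicate for 48 h in serum-free induction medium to 8 half-log concentrations up to 100 uM (0.5% DMSO). PTEN mRNA by qRT-PCR, normalized to ACTB, GAPDH, POLR2A; bidirectional fit versus DMSO.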

[11] = read-out: solute carrier (SLC22A1), SLC22A1 (gene 6580); experiment: LTEA_HepaRG_SLC22A1: Life Technologies and Expression Analysis (LTEA) Assay for solute carrier (SLC22A1) using HepaRG (AID 2283524)
Method in brief: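 Differentiated human HepaRG cells in serum-free induction medium, exposed 48 h in duplicate to 8-point half-log series from 100 µM top in 0.5% DMSO. SLC22A1 mRNA by TaqMan qRT-PCR normalized to ACTB, GAPDH, POLR2A; bidirectional fit versus DMSO.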

[12] = read-out: Pyruvate Dehydrogenase Kinase 4 (PDK4), PDK4 (gene 5166); experiment: LTEA_HepaRG_PDK4: Life Technologies and Expression Analysis (LTEA) Assay for Pyruvate Dehydrogenase Kinase 4 (PDK4) using HepaRG (AID 2283525)
Method in brief: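 HepaRG cells plated 48 h, then switched to serum-free induction medium and exposed in duplicate for 48 h to 8 half-log concentrations from 100 uM in 0.5% DMSO. PDK4 mRNA measured by qRT-PCR, normalized to ACTB, GAPDH and POLR2A; bidirectional fit versus DMSO.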

[13] = read-out: NAD(P)H dehydrogenase [quinone] 1 (NQO1), NQO1 (gene 1728); experiment: LTEA_HepaRG_NQO1: Life Technologies and Expression Analysis (LTEA) Assay for NAD(P)H dehydrogenase [quinone] 1 (NQO1) using HepaRG (AID 2283526)
Method in brief: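 HepaRG, 48 h post-plating → serum-free induction medium → test chemical 48 h (duplicate, 100 uM top, half-log x8, 0.5% DMSO) → RNA isolation → qRT-PCR, ACTB/GAPDH/POLR2A normalization; bidirectional curve fit vs DMSO baseline.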

[14] = read-out: succinate dehydrogenase complex iron sulfur subunit B (SDHB), SDHB (gene 6390); experiment: LTEA_HepaRG_SDHB: Life Technologies and Expression Analysis (LTEA) Assay for succinate dehydrogenase complex iron sulfur subunit B (SDHB) using HepaRG (AID 2283528)
Method in brief: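 SDHB transcript level read by TaqMan qRT-PCR, housekeeping-normalised (ACTB, GAPDH, POLR2A), after 48 h chemical treatment of plated HepaRG cells; eight concentrations top 100 uM, half-log steps, 0.5% DMSO, duplicates; fitted both directions against DMSO.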

[15] = read-out: Signal transducer and activator of transcription 3 (Homo sapiens) (UniProt P40763); experiment: LTEA_HepaRG_STAT3: Life Technologies and Expression Analysis (LTEA) Assay for Signal transducer and activator of transcription (STAT3) using HepaRG (AID 2283529)
Method in brief: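 Differentiated HepaRG cells, serum-free induction medium, dosed 48 h in duplicate, 8 half-log concentrations from 100 uM in 0.5% DMSO. STAT3 mRNA by qRT-PCR, normalised to ACTB, GAPDH, POLR2A; bidirectional fit versus DMSO.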

[16] = read-out: solute carrier (SLCO1B1), SLCO1B1 (gene 10599); experiment: LTEA_HepaRG_SLCO1B1: Life Technologies and Expression Analysis (LTEA) Assay for solute carrier (SLCO1B1) using HepaRG (AID 2283530)
Method in brief: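 SLCO1B1 transcript read by qRT-PCR (Fluidigm arrays), normalized to three housekeeping genes, after 48 h chemical exposure of HepaRG cells; bidirectional concentration-response fitting versus 0.5% DMSO baseline. Eight-point half-log series, maximum 100 uM.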

[17] = read-out: Potassium channel subfamily K member 1 (KCNK1), KCNK1 (gene 3775); experiment: LTEA_HepaRG_KCNK1: Life Technologies and Expression Analysis (LTEA) Assay for Potassium channel subfamily K member 1 (KCNK1) using HepaRG (AID 2283511)
Method in brief: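 Differentiated HepaRG cells, 48 h exposure in serum-free induction medium with 0.5% DMSO; 8 concentrations, half-log from 100 uM, duplicate. KCNK1 mRNA by qRT-PCR, normalized to ACTB, GAPDH, POLR2A; bidirectional fit vs DMSO.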

[18] = read-out: Nuclear factor erythroid 2-related factor 2 (Homo sapiens) (UniProt Q16236); experiment: LTEA_HepaRG_NFE2L2: Life Technologies and Expression Analysis (LTEA) Assay for Nuclear factor erythroid 2-related factor 2 (NFE2L2) Transcription Factor using HepaRG (AID 2283527)
Method in brief: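 Differentiated human HepaRG cells, serum-free induction medium, exposed 48 h in duplicate to eight half-log concentrations up to 100 uM in 0.5% DMSO. NFE2L2 mRNA by Fluidigm TaqMan qRT-PCR, normalised to ACTB, GAPDH, POLR2A; bidirectional change versus DMSO.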

Measured: AC50

Chain of Signal transducer and activator of transcription 3 (Homo sapiens) (P40763 whole entry, looked up): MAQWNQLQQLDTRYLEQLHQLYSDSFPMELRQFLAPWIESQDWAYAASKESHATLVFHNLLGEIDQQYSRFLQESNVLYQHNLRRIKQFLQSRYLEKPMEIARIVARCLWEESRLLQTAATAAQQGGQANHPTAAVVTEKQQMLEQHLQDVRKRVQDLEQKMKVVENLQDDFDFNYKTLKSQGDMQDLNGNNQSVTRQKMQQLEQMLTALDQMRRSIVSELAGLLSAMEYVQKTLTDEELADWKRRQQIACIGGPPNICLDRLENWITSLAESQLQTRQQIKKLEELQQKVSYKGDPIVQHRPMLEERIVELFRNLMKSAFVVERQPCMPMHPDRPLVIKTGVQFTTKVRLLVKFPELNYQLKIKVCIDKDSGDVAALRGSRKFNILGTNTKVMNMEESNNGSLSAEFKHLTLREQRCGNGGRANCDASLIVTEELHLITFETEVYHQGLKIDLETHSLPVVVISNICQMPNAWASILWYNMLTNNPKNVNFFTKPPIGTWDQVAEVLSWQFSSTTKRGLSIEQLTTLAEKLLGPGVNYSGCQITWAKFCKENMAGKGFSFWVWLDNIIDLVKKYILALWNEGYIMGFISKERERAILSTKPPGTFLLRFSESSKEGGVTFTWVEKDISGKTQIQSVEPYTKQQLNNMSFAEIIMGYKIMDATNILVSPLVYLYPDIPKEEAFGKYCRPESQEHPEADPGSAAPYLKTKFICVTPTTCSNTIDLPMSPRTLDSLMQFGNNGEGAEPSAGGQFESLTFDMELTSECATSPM
Chain of Nuclear factor erythroid 2-related factor 2 (Homo sapiens) (Q16236 whole entry, looked up): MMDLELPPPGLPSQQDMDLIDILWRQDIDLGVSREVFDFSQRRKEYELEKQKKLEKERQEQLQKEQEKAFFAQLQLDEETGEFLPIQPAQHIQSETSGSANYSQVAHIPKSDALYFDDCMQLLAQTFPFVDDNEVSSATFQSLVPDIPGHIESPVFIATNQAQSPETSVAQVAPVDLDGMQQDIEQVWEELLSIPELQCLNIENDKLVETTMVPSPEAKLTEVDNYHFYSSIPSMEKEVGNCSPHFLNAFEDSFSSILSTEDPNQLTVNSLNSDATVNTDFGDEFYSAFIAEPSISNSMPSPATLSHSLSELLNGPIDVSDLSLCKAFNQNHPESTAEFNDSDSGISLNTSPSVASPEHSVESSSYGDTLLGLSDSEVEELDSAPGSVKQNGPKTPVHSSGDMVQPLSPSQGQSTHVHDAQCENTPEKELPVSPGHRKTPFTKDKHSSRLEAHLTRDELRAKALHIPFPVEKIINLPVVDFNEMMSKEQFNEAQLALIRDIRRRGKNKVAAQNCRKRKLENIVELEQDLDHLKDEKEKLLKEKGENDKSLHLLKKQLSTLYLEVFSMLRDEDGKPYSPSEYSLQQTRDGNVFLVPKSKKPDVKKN
Chain of Nuclear factor NF-kappa-B p105 subunit (Homo sapiens) (P19838 whole entry, looked up): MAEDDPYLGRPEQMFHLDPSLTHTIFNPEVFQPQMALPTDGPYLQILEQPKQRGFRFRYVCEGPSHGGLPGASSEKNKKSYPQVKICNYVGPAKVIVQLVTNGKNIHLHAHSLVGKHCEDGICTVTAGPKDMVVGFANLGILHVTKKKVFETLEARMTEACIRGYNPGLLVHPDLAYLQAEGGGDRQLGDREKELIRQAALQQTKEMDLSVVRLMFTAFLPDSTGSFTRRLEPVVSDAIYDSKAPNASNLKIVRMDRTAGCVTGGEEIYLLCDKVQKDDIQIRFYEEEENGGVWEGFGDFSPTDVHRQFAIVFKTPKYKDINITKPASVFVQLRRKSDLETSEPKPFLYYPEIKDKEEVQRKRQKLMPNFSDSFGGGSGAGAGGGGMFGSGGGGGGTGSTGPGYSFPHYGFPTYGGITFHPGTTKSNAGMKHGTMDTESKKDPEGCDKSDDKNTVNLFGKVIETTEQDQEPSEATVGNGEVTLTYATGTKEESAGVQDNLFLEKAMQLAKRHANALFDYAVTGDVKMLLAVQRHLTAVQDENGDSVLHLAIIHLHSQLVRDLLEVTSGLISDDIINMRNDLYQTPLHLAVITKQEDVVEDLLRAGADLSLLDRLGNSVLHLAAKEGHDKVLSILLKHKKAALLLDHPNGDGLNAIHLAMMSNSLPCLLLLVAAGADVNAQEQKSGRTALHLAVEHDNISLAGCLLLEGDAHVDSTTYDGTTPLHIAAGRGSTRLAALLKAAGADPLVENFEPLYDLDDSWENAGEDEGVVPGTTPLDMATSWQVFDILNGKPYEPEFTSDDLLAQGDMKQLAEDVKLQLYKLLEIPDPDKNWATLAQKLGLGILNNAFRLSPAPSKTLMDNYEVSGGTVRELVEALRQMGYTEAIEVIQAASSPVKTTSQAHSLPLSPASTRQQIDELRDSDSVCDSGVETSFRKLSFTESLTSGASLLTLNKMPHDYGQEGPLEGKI

O=c1c(O)c(-c2ccc(O)c(O)c2)oc2cc(O)cc(O)c12
active: [2] 80.5 µM | [16] 86.8 µM
not listed: [17] | [18]
inactive: all other assays above

CCCCCCCCCCCCCCCCCC(=O)O
not listed: [12] | [18]
inactive: all other assays above

CC(=O)OC/C=C(\C)CCC=C(C)C
not listed: [8]
inactive: all other assays above

Nc1ccccc1N
inactive: [17] | [1] | [5] | [8] | [13] | [18] | [15]
active: [2] 62.7 µM | [3] 50 µM | [4] 71.4 µM | [6] 81.8 µM | [7] 64.8 µM | [9] 77.5 µM | [10] 67.4 µM | [11] 62.4 µM | [12] 81.8 µM | [14] 85.1 µM | [16] 69.5 µM

COc1ccc(S(=O)(=O)N2C(=O)[C@@](c3ccccc3OC)(N3C[C@H](O)C[C@H]3C(=O)N(C)C)c3cc(Cl)ccc32)c(OC)c1
active: [17] 50 µM | [2] 15.8 µM | [3] 12.1 µM | [4] 50 µM | [5] 50 µM | [6] 50 µM | [7] 21.5 µM | [9] 32.4 µM | [10] 16.8 µM | [11] 20.5 µM | [12] 13.9 µM | [13] 29.5 µM | [18] 83.2 µM | [14] 12.9 µM | [15] 50 µM | [16] 25.9 µM
inactive: [1]

O=C(O)CCCCC(=O)O
not listed: [10] | [18]
inactive: all other assays above

Cc1cccc([N+](=O)[O-])c1C
inactive: all assays above
